Cycloheximide cs: affects cycloheximide protein synthesis inhibition readout, counter-screen | cell reporter, cycloheximide protein synthesis inhibition counterscreen | max response, % | 300,000 tested, 12% active; in the data active = max response mostly above about 13%, no sharp cut-off; inactive = mostly below about 14%; also: read at 38.3 µM for the half of the compounds with a filed dose; 0% is about no effect
Shiga toxin inh: blocks Shiga toxin action in Vero cells. Vero cells, Shiga toxin protein synthesis inhibition reporter. inhibition, % at 38.7 µM. 290,000 tested, 9.2% active; in the data active = inhibition mostly above about 28%, no sharp cut-off; inactive = mostly below about 43%; also: 0% is about no effect
Pf growth 96h: P. falciparum growth inhibition at 96 hours | P. falciparum luciferase reporter growth, 96 h | Potency, µM (highest dose often 28.7 µM), without a hit: at the top dose activity change, negative = inhibition, hits mostly inhibitors | 320,000 tested, 6.9% active; also: potency is read from the fitted curve at half-maximal effect; % is scaled to controls: 0 for no effect and ±100 for the full control effect
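P. falciparum expressing integrated firefly luciferase grown in erythrocytes (2% hematocrit, 0.05% parasitemia final) with compounds for 96 hours at 37 C, 5% CO2. Growth inhibition read as loss of luminescence after adding luciferase detection reagent.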
Pf growth 48h: P. falciparum growth inhibition at 48 hours (one generation). P. falciparum luciferase growth in erythrocytes, 48 h. Potency, µM (top dose mostly 28.7 µM), without a hit: at the highest dose activity change, negative = inhibition, actives largely listed as inhibitors. 310,000 tested, 5.9% active. AID 504832; also: potency is read from the fitted curve at half-maximal effect; % is scaled to controls: 0 for no effect and ±100 for the full control effect
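Erythrocytes infected with P. falciparum carrying an integrated firefly luciferase reporter (2% hematocrit, 0.1% parasitemia final) were exposed to compounds in RPMI 1640 with 0.5% Albumax at 37 C, 5% CO2. Growth inhibition was scored as reduced luminescence.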
AMA1-RON2 inh: AMA1-RON2 (P. falciparum) interaction inhibition. AlphaScreen AMA1-biotinylated RON2 peptide binding. Potency, µM (doses to about 58.2 µM), for the others: at the highest dose activity change, negative = inhibition, actives largely listed as inhibitors. 360,000 tested, 0.2% active. AID 720542;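 also: potency is read from the fitted curve at half-maximal effect; 0% = vehicle wells and -100% = peptide control; nearly all actives have a fitted effect of over 45% in size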
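AMA1 (3D7) with his tag at 25 nM final met compounds first, then biotinylated RON2 peptide at 25 nM; detection used donor plus acceptor beads, 10 µg/mL apiece, read by AlphaScreen after 30 min at room temperature.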
HCV inh: inhibitors of hepatitis C virus infection. Huh7.5.1 HCVcc-Cre infection, luciferase reporter, 44 h. Potency, µM (highest dose often 41.8 µM), for inactives: at the highest dose activity change, negative = inhibition, most hits filed as inhibitors. 340,000 tested, 3.4% active. AID 651820; also: potency is read from the fitted curve at half-maximal effect; % is scaled to controls: 0 for no effect and ±100 for the full control effect
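1,000 cells/well; 4 h culture; + compound; + HCVcc-Cre (~0.5 moi); 44 h; luciferase substrate, RT 15 min; read 15 sec.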
An asterisk follows results filed as active; ? = inconclusive; . = no result given. Compounds with a hit are over-represented: about 21% of the library has one in this group of screens. Unless noted, calls follow the shape of the dose curve; as a rule, active = well fitted curve in the direction sought with a large enough effect; inconclusive = small, poorly fitted or top-dose-only effect, or another doubt; inactive = no such curve, though single readings can be large; an effect the other way counts as inactive or inconclusive.

SMILES | Cycloheximide cs | Shiga toxin inh | Pf growth 96h | Pf growth 48h | AMA1-RON2 inh | HCV inh
O=C(CCc1ccccc1)Nc1cc(C(=O)O)cc(C(=O)O)c1 | 0.8 | -15.3 | 1.47µM* | 24.2% | -1.3% | 7.4%
CC1=C(C(=O)N2CCCCCC2)CC(CC(=O)NC2CCCC2)C(=O)N1Cc1ccc(C(C)(C)C)cc1 (stereo not given) | . | . | . | . | 10.0% | .
Cc1ccsc1/C=C(\C#N)C(=O)NCc1ccco1 | 8.8 | -7.4 | -5.4% | 2.6% | -2.4% | 35.6%
CCCN(CCC)CCNC(=O)C1CCN(Cc2nc(-c3ccc(Cl)cc3)oc2C)CC1 | -2.5 | 25.6 | ? | 4.65µM* | -11.1% | 0.794µM*
Nc1ncnc2c1C1(CCCCC1)Cc1ccccc1-2 | -3.1 | -12.2 | 8.28µM* | -15.7% | -16.6% | -1.1%
CCC/C=C1/CCCOC(C(=O)NCc2ccccc2)(C(F)(F)F)C1 (stereo not given) | 4.3 | 14.1 | . | . | 25.5% | 0.891µM*
CC1CN(c2ccccc2)CCN1C(=O)c1cc(COc2c(F)cccc2F)on1 (stereo not given) | -2.0 | 38.2 | 19.6% | -7.1% | -9.8% | -29.3%
CSc1sc(-c2ccnc(SCC(=O)C(C)(C)C)n2)c2c1C(=O)CC(C)(C)C2 | -0.7 | -5.5 | 4.65µM* | ? | -0.7% | -5.2%
CN1/C(=C\C(=O)c2cccnc2)C(C)(C)c2ccccc21 | 15.2* | 24.0 | ? | 13.3% | 13.5% | 7.9%
C[C@@H]1CN([C@H](C)CO)C(=O)CCCn2cc(nn2)CO[C@H]1CN(C)S(=O)(=O)c1ccc(-c2ccccc2)cc1 | . | . | . | . | 0.7% | .
O=C(Nc1nnc(C2CC2)s1)C1Cc2ccccc2CN1S(=O)(=O)c1cccs1 (stereo not given) | 17.2* | 74.7* | ? | ? | 0.2% | 11.9%
O=C(NC1CCCC1)c1cc(-c2ccccc2O)on1 | 33.8* | 91.4* | 19.4% | -25.7% | 3.0% | 0.4%
COc1ccc(C2(O)CC3CCC(C2)N3c2cc(C)nc(-c3ccccc3)n2)cc1 (stereo not given) | 15.3 | -18.9 | . | 11.7µM* | -12.3% | ?
C/C(CC(=O)NC1CCCCCC1)=N\NC(=O)c1cnccn1 | 25.6* | 45.7* | -14.2% | 7.8% | 67.4% | 31.9%
CCCCS/C(N)=N/N=C/c1ccccc1O | 32.5* | 53.9 | 316.6% | . | 71.7% | -15.3%
Cc1c(C)c2cc3c(C)coc3cc2oc1=O | -1.9 | -3.5 | 5.22µM* | 33.6% | 12.4% | -3.1%
O=C1COc2ccc(-c3csc(NCCc4ccccc4)n3)cc2N1 | 9.3 | 34.6 | ? | ? | -4.1% | ?
COc1ccccc1-c1ccc(SCC(=O)NCCc2ccccc2)nn1 | -1.8 | 17.7 | ? | -17.0% | -8.9% | -16.4%
Cn1cc([N+](=O)[O-])c(C(=O)N/N=C/c2ccc3c(c2)OCO3)n1 | 20.1* | 42.5* | ? | 4.5% | -2.9% | 23.0%
O=S(=O)(NCc1csc(-c2cccs2)n1)c1ccc(Cl)cc1 | -2.7 | -19.8 | 7.3% | 0.9% | -8.1% | -29.1%
CCCCN1C2CCCC1CC(NC(=O)c1cccc(Cl)c1)C2 (stereo not given) | -1.1 | . | ? | ? | 0.0% | 5.6%
Cc1ccc(C)c(OCc2cc(C(=O)N3C[C@@H](C)O[C@@H](C)C3)no2)c1 | 47.6* | 86.6* | ? | 6.5% | -10.7% | ?
Cc1n[nH]c2c([N+](=O)[O-])c(=O)[nH]c(=O)n12 | . | . | . | . | 4.1% | -3.7%
CC(C)(C)OC(=O)NCCCCCNC(=O)c1ncn2c1c(=O)[nH]c1ccccc12 | . | . | . | . | 108.4% | .
COc1ccc(CNc2ncc(-c3ccc(Br)cc3)n2C)cc1OC | -1.6 | -6.8 | 13.1µM* | ? | ? | ?
SMILES | Cycloheximide cs | Shiga toxin inh | Pf growth 96h | Pf growth 48h | AMA1-RON2 inh | HCV inh
C/C(=C\c1ccccc1)C(=O)NC1CCSC1=O (stereo not given) | 17.9* | 31.0 | 56.2% | 25.3% | 1.9% | -18.9%
COc1cccc(N(C(=O)c2cnccn2)C(C(=O)NC2CCCCC2)c2ccc(Cl)cc2)c1 (stereo not given) | -1.4 | -4.0 | ? | ? | 39.5% | 5.5%
CNC(=S)N/N=C/c1cn(CCOc2cccc(OC)c2)c2ccccc12 | 9.8 | 103.2* | ? | ? | 28.7% | 10µM*
CCOC(=O)[C@]12CCC=C1N(Cc1ccc3c(c1)OCO3)C(=O)[C@H](CC(=O)NCc1cccs1)C2 | . | . | . | . | 5.9% | .
O=C(NN=C1CCCCCC1)NC1CCCCC1 | 29.7* | 51.1* | ? | 0.9% | -0.3% | 10.4%
c1ccc(Oc2c3ccccc3nc3ccccc23)cc1 | -4.0 | -13.0 | ? | 7.38µM* | 0.0% | 12.8%
C#Cc1ccc([C@H]2C=C(C(=O)N3CCN(Cc4ccccc4)CC3)O[C@@H](OCC)[C@@H]2CCCO)cc1 | 0.1 | -13.7 | 10.4µM* | ? | -2.1% | -8.1%
N#CC1(NC(=O)CN2C(=O)NC3(CCCCCC3)C2=O)CCCCC1 | . | . | -17.2% | -18.9% | -12.0% | 3.7%
CCNc1nnc(SCC(=O)N2c3ccccc3NC(=O)CC2C)s1 (stereo not given) | . | . | ? | -21.0% | -4.4% | 20.6%
Cc1cc(/C=N/Nc2ccc([N+](=O)[O-])cn2)c(C)n1-c1ccc(C(=O)O)cc1 | -1.5 | 25.9 | ? | 45.8% | 10.9% | 8.1%
CCOC(=O)c1nn(-c2ccc(F)cc2)c(=O)c2c(N)scc12 | 19.5* | 18.9 | 16.3% | ? | -3.4% | -25.3%
Cc1ccc(N=C2NC(=O)/C(=C/c3cccn3C)S2)cc1 | 37.0* | 79.4* | ? | 95.2% | ? | -16.5%
OC(COc1ccc2cc(Br)ccc2c1)CN1CCOCC1 (stereo not given) | 10.7 | 36.7* | -25.5% | 26.6% | -11.3% | ?
COc1ccc(-c2nnc(SCC#CCO)o2)cc1OC | -1.7 | 11.8 | 11.2% | 5.7% | 31.2% | -17.1%
O=C(NC1CCCCC1)C(CCc1ccccc1)N1CCc2ccccc2C1 (stereo not given) | . | . | . | . | -1.9% | .
OC(COc1ccc(F)cc1)CN1CCN(CC(O)COc2ccc(F)cc2)CC1 (stereo not given) | -1.8 | 5.1 | 17.8% | -17.7% | -0.7% | 31.6µM*
Cc1ccc(N2CC(O)(c3cccs3)[N+]3=C2CCCC3)cc1 (stereo not given) | -1.1 | -8.7 | 5.22µM* | ? | 3.2% | -2.2%
COc1cccc(CNCC(=O)NC(=O)NC2CCCC2)c1 | . | . | . | . | -26.0% | 2.5%
CCOC(=O)c1sc(NC(=O)CSc2nc3c(c(=O)n2-c2ccc(C)cc2)SCC3)c(C(=O)OCC)c1C | 1.4 | -6.5 | 11.7µM* | ? | 3.3% | -6.3%
COc1ccc(-c2nnn(CC(=O)N3CCN(c4ccc(F)cc4)CC3)n2)cc1 | -3.1 | -2.0 | 74.5% | 5.7% | 11.7% | 12.6%
CCOC(=O)c1sc(=S)n(C)c1C | -5.4 | -11.8 | 3.8% | . | 0.1% | 4.0%
Cc1cc(C(=O)Nc2ccc([N+](=O)[O-])cn2)cs1 | 40.9* | 141.0* | 121.6% | 100.3% | -5.3% | 13.5%
Oc1cccc(Nc2c3ccccc3nc3ccccc23)c1 | 5.8 | 19.2 | -10.7% | ? | -5.9% | ?
O=Cc1ccc(OCC(=O)N2CCc3ccccc32)c(Br)c1 | . | . | -1.3% | -23.1% | -21.2% | 10.3%
COc1ccco1 | -3.6 | -3.9 | . | . | . | .

Screening results (PubChem BioAssay)
